This note sets out measurements from ChEMBL document CHEMBL3433997, “St. Jude Leishmania screening dataset” (2016).

What all share (type): functional
Test [1] has as its target Solute carrier family 2, facilitated glucose transporter member 1 (Homo sapiens) (UniProt P11166). Briefly: ST_JUDE_LEISH: Cytotoxicity at 2uM final concentration against transgenic Leishmania Mexicana promastigotes LmGLUT1 that are glucose transport deficient and complemented with the human glucose transporter GLUT1. Activity is measured by DNA content using SYBR green in vitro.

In test [2] the target is Hexose transporter 1 (Plasmodium falciparum) (UniProt O97467). Briefly: ST_JUDE_LEISH: Cytotoxicity at 2uM final concentration against transgenic Leishmania Mexicana promastigotes LmPfHT that are glucose transport deficient and complemented with the Plasmodium falciparum hexose transporter. Activity is measured by DNA content using SYBR green in vitro.
The target of test [3] is Glucose transporter (Leishmania mexicana) (UniProt O61059). Briefly: ST_JUDE_LEISH: Cytotoxicity at 2uM final concentration against transgenic Leishmania Mexicana promastigotes LmGT2 that are glucose transport deficient and complemented with the L. Mexicana glucose transporter 2. Activity is measured by DNA content using SYBR green in vitro.

Chain of Solute carrier family 2, facilitated glucose transporter member 1 (Homo sapiens) (P11166 whole entry): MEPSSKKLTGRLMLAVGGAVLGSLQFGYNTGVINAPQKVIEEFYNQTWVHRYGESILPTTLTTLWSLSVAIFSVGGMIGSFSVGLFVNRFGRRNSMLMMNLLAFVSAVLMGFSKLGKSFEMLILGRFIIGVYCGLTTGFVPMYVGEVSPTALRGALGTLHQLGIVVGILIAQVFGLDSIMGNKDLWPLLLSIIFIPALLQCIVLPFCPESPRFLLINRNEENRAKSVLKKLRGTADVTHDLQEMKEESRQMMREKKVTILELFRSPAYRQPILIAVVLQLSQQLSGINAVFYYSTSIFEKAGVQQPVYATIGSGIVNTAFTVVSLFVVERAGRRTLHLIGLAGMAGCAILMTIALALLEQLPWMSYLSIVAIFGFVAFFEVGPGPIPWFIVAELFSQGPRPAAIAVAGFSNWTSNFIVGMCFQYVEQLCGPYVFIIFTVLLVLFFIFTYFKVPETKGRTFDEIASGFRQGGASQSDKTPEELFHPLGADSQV

As for `COc1ccc(C(C(=O)NC2CCN(C[C@H](O)c3ccnc4ccc(OC)cc34)CC2)N2CCN(c3ccc(Cl)c(Cl)c3)CC2)cc1` (stereo partly drawn), the values for the inhibition in test [1], in test [2] and in test [3] were -0.26%, -2.17% and -4.15%, respectively.
As to `CC(=O)Nc1ccc(Cl)c(Cl)c1`, the inhibition in test [1] is -0.84%; in test [2], 0.05%; in test [3] it was -0.72%.
In the case of `c1ccc(CN2CCN(CCNc3c4ccccc4nc4ccccc34)CC2)cc1`, the inhibition in test [1] is 13.5%; in test [2], 10.9%; in test [3], 12.9%.
Regarding `COc1ccc2nccc(N3CCC(NCCNS(=O)(=O)c4ccc5c(c4)NC(=O)CS5)C3)c2n1` (stereo not drawn), the inhibition in test [1] is -1.11%; in test [2], -1.18%; in test [3], -2.22%.
The like results for `Cc1cc(CNC(=O)[C@H](CC2CCCCC2)Nc2ccc(C#N)c3ccccc23)c(C(F)(F)F)o1` were, in that order, 1.15%, 1.57% and -1.16%.
The like results for `CCCC1CCNC(C(O)c2ccnc3ccc(OC)cc23)C1` (stereo not drawn) were, in that order, 1.89%, 1.16% and 2.16%.
The matching figures for `N#Cc1cccc(C(=O)Nc2cccc(-c3ccc(C(=O)Nc4cccnc4)cc3)c2)c1`: 4.01%, 2.59% and 1.36%.
As for `Clc1ccc(CNCC2CCN(CC3CCCCC3)CC2)cc1Cl`, the inhibition in test [1] is -1.58%; in test [2], 0.7%; in test [3], 0.64%.
As to `c1ccc(CNCc2ccc(-c3cccc(-c4nc5ccccc5[nH]4)c3)cc2)cc1`, the inhibition in test [1] is -1.6%; in test [2] it was -1.2%; in test [3], -1.62%.
The like results for `O=S(=O)(NCCN1CCCC1)c1ccc(-c2ccc(CNCc3ccc(F)cc3)cc2)s1` were, in that order, 7.34%, 5.54% and 0.98%.
`CC(C)[C@H](NC(=O)c1ccc(O)c(-c2ccc(Cl)c(Cl)c2)c1)C(=O)NCCN1CCCC1`: the inhibition in test [1] was -0.22%; in test [2], -0.09%; in test [3] it was 0.36%.
`O=C(NCc1cccc(C(F)(F)F)c1)c1ccc(-c2nc3cc(F)c(F)cc3[nH]2)cc1`: the inhibition is 1.11% in test [1], -2.13% in test [2] and 4.61% in test [3].
For `CS(=O)(=O)CCNCc1cccc(-c2cc3c(Nc4ccc(OCc5ccccc5)cc4)ncnc3cn2)c1`, the inhibition in test [1] worked out at 13.7%; in test [2], 10.7%; in test [3], 6.71%.
As for `Cc1cc(N2CCCC2)nc(Nc2ccc(NC(=O)c3ccccc3)cc2)n1`, the results for the inhibition in test [1], in test [2] and in test [3] were 1.14%, 6.69% and 3.09%, respectively.
The matching figures for `FC(F)(F)c1ccc2[nH]ccc(=NN=Cc3ccccc3)c2c1`: 1.45%, -0.56% and 0.98%.
Regarding `O=C(Nc1cccc(-c2cccc(-c3nc4ccccc4[nH]3)c2)c1)Nc1ccc(Cl)c(Cl)c1`, the inhibition was determined as 6.2% in test [1], 6.7% in test [2] and 7.6% in test [3].
The like results for `CCN(CCCN1CCCCC1)c1cc(C)nc(Nc2cc(Cl)cc(Cl)c2)n1` were, in that order, 0.93%, 2.39% and 1.01%.
Consider `CC(CN(C)C)Oc1ccc2nc(-c3cccc(OCc4ccccc4)c3)[nH]c2c1C#N` (stereo not drawn), for which the inhibition is -1.18% in test [1], 0.94% in test [2] and 0.08% in test [3].
`O=C(Nc1ccc(Cl)cc1)Nc1cccc(-c2cc(CNCCc3ccccc3)oc2-c2ccncc2)c1`: the inhibition was 5.78% in test [1], 2.56% in test [2] and 3.77% in test [3].
The like results for `O=C(NC1CC1)c1cnc(N2CCC(Cc3ccccc3)CC2)c(Cl)c1` were, in that order, 0.75%, -0.08% and -0.03%.
As to `C[C@@H](Oc1cc(-n2cnc3ccc(NC(=O)CCN4CCCCC4)cc32)sc1C(N)=O)c1ccccc1Cl`, the inhibition in test [1] is 8.99%; in test [2], 5.72%; in test [3], -0.04%.
Regarding `CC1CCN(CCCNc2ccc(C(=O)Nc3ccc(C(F)(F)F)cc3)cc2[N+](=O)[O-])CC1`, the inhibition in test [1] came to 4.71%; in test [2] it was 1.65%; in test [3], 5.07%.
Consider `CCCN(CCC)CCCCC(C)Nc1c2ccc(Cl)cc2nc2ccc(OC)cc12` (stereo not drawn), for which the inhibition was 8.02% in test [1], 8.65% in test [2] and 9.34% in test [3].
For the compound `Cn1c(=O)n(C)c2cc(CNCCNc3ccnc4cc(Cl)ccc34)ccc21`, the inhibition in test [1] was 2.25%; in test [2], 3.88%; in test [3], 0.4%.
On to `Cc1ccc(-c2cc(C(=O)Nc3ccc(S(=O)(=O)N(C)Cc4ccccc4)cc3)[nH]n2)c(O)c1`, for which the inhibition in test [1] was determined as 0.95%; in test [2], 0.3%; in test [3], 1.49%.
For `COc1ccccc1-c1sccc1C(=O)NC1(c2cc(Cl)cc(Cl)c2)CCCC1`, the inhibition in test [1] worked out at 1.22%; in test [2], 0.95%; in test [3] it was 4.85%.
As for `O=C(Nc1ccc(CC(=O)N2CCc3cc(Cl)c(N4CCN(C/C=C/c5ccccc5)CC4)cc32)cc1)Nc1cccc([N+](=O)[O-])c1`, the inhibition in test [1] was determined as 1.73%; in test [2], 1.25%; in test [3] it was 1.93%.
`Cc1cc(C)cc(OCC(O)CN(Cc2cc(Cl)cc(Cl)c2)C(=O)Nc2ccc(Cl)cc2)c1` (stereo not drawn): the inhibition is 0.89% in test [1], -0.94% in test [2] and -0.48% in test [3].
For the compound `O=C(Nc1cncc(NC(=O)c2ccc(Cl)c(Cl)c2)c1)c1ccc(Cl)c(Cl)c1`, the inhibition was 2.62% in test [1], 2.96% in test [2] and -0.68% in test [3].
The matching figures for `Nc1nc(N)c2cc(NC(=O)c3ccc(Cl)c(Cl)c3)ccc2n1`: 5.31%, 2.01% and 4.8%.
With `CC(C)CNCc1cccc(-c2cccc(CN(CCCN3CCN(C)CC3)C(=O)/C=C/c3ccccc3)c2)c1`, the inhibition in test [1] is -1.06%; in test [2], -1.23%; in test [3] it was -4.91%.
As to `OC(CNCc1ccccc1OCc1ccccc1)c1cc(Br)cs1` (stereo not drawn), the inhibition is 3.96% in test [1], 3.38% in test [2] and 3.82% in test [3].
As to `Nc1nc(N)c2cc3ccc(OCc4ccccc4)cc3nc2n1`, the values for the inhibition in test [1], in test [2] and in test [3] were 12.2%, 9.05% and 6.89%, respectively.
For `COc1ccc(NC(=O)Nc2cc(C)nc3ccccc23)cc1Cl`, the inhibition in test [1] was determined as 9.47%; in test [2], 8.02%; in test [3], 7.39%.
On to `O=C(Nc1ccc2c(c1)CCN2C1CCN(Cc2ccc(F)cc2Cl)C1)c1ccco1` (stereo not drawn), for which the figures for the inhibition in test [1], in test [2] and in test [3] were 1.66%, 0.61% and 2.25%, respectively.
The like results for `COc1ccc(C(=O)COc2cccc(/C=C/C(=O)O)c2)cc1OC` were, in that order, 0.26%, 0.15% and -0.23%.
